# Laboratory results reported in PubChem BioAssay.
# Where “and” joins values, the source holds several entries; their conditions need not be identical. Equal entries are not always repeated. For some assays here: Measured potencies and affinities stand elsewhere. A structure can be active in one record and inactive in another. Calls of active or inactive are those of the source. Unless noted, no rule for the calls is given here.
# Key:
# [1] = polyglutamine-triggered caspase-3 activation inhibitors, cell-based (AID 1583); settings: polyglutamine-induced caspase-3 activation, cell assay; stronger effect = higher value;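 tested at 10 µM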
# [2] = suppressors of polyQ aggregation in yeast, 75Q-TubU reporter (AID 1593); settings: Yeast 75Q polyglutamine aggregation reporter
# [3] = rescue of polyQ-huntingtin neuronal dysfunction in worms, whole organism, C. elegans mechanosensory neurons, N-terminal huntingtin (AID 1599); settings: touch response, stronger effect = higher value
# [4] = inhibitors of mitochondrial cytochrome c release, biochemical, purified mitochondria (AID 1603); settings: stronger effect = lower value;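 also: mouse liver mitochondria challenged with calcium chloride; signal normalized to the plate average as 100%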
# [5] = inhibitors of polyQ protein aggregation (AID 1604); settings: polyglutamine-induced protein aggregation inhibition assay; stronger effect = higher value; tested at 2.5 µM
# [6] = enhancers of glutamate uptake in motor neurons, MN-1 cell line (AID 1612); settings: MN-1 motor neuron cells, stronger effect = higher value;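 also: tested at 1 µM final; 0% = mean of DMSO vehicle wells on each plate; positive means more glutamate uptake than control and negative means less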
# [7] = reducers of polyQ inclusions in PC12 cells, cell-based, NGF-treated PC12, GFPQ80 (AID 1614); settings: PC12 NGF-treated GFP-polyQ80 inclusion reduction;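 also: lower means fewer inclusions and 0 means no inclusions at all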
# [8] = suppressors of polyglutamine aggregation in yeast, 75Q-TubH (AID 1616); settings: S. cerevisiae 75Q-TubH polyglutamine aggregation suppression; stronger effect = higher value
# [9] = circadian clock period modulators, cell-based, LOPAC library, luminescence reporter (AID 2774); settings: circadian reporter cells, at 7 µM, actives lie on both sides;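 also: values are relative to mean of DMSO wells on each plate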
# [10] = liver-stage malaria parasite growth inhibition, primary screen, cell-based, HepG2, luciferase luminescence, HepG2 viability (AID 624349; in the data active = parasite load remaining mostly below about 12%, no sharp cut-off; inactive = mostly above about 10%;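 also: 100% = mean of DMSO negative control wells on the same plate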); settings: P. berghei liver stage in HepG2, luciferase luminescence, concentration not given here; parasite load remaining: stronger effect = lower value; viability: measured here: HepG2 viability without parasites
# [11] = tested on: Hepatitis C virus NS3 helicase; test: HCV NS3 helicase inhibitors, primary screen, biochemical, fluorescence polarization, LOPAC1280 library (AID 687035; in the data active = inhibition above about 37%); settings: Purified HCV NS3 helicase, Cy5-dT15 ssDNA binding fluorescence polarization; stronger effect = higher value; concentration not given here
# [12] = target: 6-phosphogluconate dehydrogenase, decarboxylating (Homo sapiens) (UniProt P52209); test: 6PGD enzyme inhibitors, primary screen, biochemical, human, recombinant enzyme, NADPH absorbance (AID 1159550;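 active = at least 20% inhibition of 6-phosphogluconate dehydrogenase activity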); settings: recombinant 6PGD, NADPH absorbance 341 nm; at 10 µM; stronger effect = higher value
# 6-phosphogluconate dehydrogenase, decarboxylating (Homo sapiens), sequence (P52209 whole entry, looked up): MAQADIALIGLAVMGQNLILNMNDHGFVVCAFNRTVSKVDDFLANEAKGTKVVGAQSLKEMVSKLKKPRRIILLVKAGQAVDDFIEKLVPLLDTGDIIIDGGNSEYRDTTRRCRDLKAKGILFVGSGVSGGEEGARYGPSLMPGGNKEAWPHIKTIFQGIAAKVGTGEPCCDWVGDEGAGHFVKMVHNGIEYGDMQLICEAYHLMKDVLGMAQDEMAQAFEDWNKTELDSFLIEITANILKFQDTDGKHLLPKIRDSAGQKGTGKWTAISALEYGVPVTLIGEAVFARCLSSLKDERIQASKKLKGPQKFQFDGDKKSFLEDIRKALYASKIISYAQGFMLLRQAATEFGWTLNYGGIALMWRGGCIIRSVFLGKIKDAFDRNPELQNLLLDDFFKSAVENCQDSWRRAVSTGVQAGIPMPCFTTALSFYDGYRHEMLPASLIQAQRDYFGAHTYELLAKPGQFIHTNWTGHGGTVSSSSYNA
# [13] = differential killing of epithelial or mesenchymal cells, primary screen, imaging, PC-3E GFP, TEM4-18 mCherry, co-culture (AID 1345086;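 active = compounds killing one labelled cell type while sparing the other, by normalised counts and ratio limits, not self-fluorescent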;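 as to all read-outs here: cells exposed to compound for 72 h before imaging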;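 as to red/green cell ratio (normalised): normalised mesenchymal count divided by normalised epithelial count so high means epithelial killing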); settings: imaging cell counts, at 1 µM; for red/green cell ratio (normalised): actives lie on both sides
# [14] = tested on: Aerobactin synthetase IucA (Klebsiella pneumoniae hvKP1); test: Biochemical IucA enzyme inhibition primary screen of the Spectrum library (AID 1346200); settings: malachite green pyrophosphate, A620, at 8 µM, stronger effect = lower value;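 also: 100% = wells without compound and 0% = wells lacking enzyme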
# [15] = sensitizers of A549 cells to miR-34 induction, primary screen, imaging, A549 dox-inducible miR-34, nuclei and caspase counts (AID 1347080;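 active = compounds whose cell count with miR-34 switched on is under 0.7 times the count with it off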); settings: A549 miR-34 inducible, Hoechst nuclei count, 48 h
# [16] = target: Mitogen-activated protein kinase 7 (Homo sapiens) (UniProt Q13164); test: ERK5 transactivation activators in reporter cells, primary screen, cell-based, HTS (AID 1508626;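 active = luciferase signal above three times the same-plate solvent-only control wells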;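 also: luciferase driven by Gal4-ERK5 fusion binding five Gal4 sites before minimal TATA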); settings: HeLa Gal4-ERK5 transactivation, 18 h, at 5 µM, stronger effect = higher value
# Mitogen-activated protein kinase 7 (Homo sapiens), sequence (Q13164 whole entry, looked up, the tested form may be a part): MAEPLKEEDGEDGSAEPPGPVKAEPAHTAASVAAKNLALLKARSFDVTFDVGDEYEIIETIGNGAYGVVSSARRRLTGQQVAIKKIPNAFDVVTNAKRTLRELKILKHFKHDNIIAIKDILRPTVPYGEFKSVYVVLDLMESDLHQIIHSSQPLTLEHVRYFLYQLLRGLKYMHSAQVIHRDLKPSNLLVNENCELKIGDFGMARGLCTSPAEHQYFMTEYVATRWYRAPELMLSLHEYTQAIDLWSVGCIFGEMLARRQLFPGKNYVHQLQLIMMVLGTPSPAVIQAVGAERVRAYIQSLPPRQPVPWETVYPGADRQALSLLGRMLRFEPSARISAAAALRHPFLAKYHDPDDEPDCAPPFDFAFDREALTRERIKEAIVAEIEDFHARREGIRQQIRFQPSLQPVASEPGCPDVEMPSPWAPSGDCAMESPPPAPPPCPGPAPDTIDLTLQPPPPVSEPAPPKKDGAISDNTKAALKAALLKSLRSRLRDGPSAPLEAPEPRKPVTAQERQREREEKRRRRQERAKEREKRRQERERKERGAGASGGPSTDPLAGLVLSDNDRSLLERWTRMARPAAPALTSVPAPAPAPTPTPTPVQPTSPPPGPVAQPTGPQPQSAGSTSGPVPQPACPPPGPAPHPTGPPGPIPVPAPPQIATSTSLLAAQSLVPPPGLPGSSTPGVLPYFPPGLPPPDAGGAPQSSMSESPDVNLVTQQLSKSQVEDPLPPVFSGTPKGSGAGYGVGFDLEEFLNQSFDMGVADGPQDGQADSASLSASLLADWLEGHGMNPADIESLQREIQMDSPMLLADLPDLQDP
# [17] = viability rescue of complex I mutant cybrids, primary screen, cell-based, galactose medium, ATP luminescence (AID 1645843;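 active = z-score of at least 1.8 in each of two replicates, scored against plate mean and spread of sample wells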;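 also: positive z means more ATP and so rescue of galactose-driven cybrid death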); settings: complex I mutant cybrid cells, 72 h, stronger effect = higher value
# [18] = hESC survival regulators, cell-based (AID 493140); settings: human embryonic stem cell survival screen; stronger effect = higher value;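 also: cells exposed to compounds for four days before counting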
# [19] = survival rescue of mitochondrial mutant cells in low glucose, primary screen, MELAS cybrids, Rieske KO mouse fibroblasts, CellTiter-Glo (AID 1508586;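 active = mean z-score across replicates of 1.96 or higher in either the MELAS or the Rieske mutant cell line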;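 also: z relative to plate mean and SD of compound and empty wells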)
# [20] = target: NAD(+) hydrolase SARM1 (Homo sapiens) (UniProt Q6SZW1); test: SARM1 TIR NADase inhibitors, cell lysate, NAD-Glo luminescence (AID 1508614;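 active = compound whose remaining NAD level is above about 45 nM, limit read from the data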;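 also: higher remaining NAD means stronger inhibition of SARM1 NADase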); settings: SAM-TIR HEK293T lysate NADase, at 1 µM, stronger effect = higher value
# NAD(+) hydrolase SARM1 (Homo sapiens), sequence (Q6SZW1 whole entry, looked up): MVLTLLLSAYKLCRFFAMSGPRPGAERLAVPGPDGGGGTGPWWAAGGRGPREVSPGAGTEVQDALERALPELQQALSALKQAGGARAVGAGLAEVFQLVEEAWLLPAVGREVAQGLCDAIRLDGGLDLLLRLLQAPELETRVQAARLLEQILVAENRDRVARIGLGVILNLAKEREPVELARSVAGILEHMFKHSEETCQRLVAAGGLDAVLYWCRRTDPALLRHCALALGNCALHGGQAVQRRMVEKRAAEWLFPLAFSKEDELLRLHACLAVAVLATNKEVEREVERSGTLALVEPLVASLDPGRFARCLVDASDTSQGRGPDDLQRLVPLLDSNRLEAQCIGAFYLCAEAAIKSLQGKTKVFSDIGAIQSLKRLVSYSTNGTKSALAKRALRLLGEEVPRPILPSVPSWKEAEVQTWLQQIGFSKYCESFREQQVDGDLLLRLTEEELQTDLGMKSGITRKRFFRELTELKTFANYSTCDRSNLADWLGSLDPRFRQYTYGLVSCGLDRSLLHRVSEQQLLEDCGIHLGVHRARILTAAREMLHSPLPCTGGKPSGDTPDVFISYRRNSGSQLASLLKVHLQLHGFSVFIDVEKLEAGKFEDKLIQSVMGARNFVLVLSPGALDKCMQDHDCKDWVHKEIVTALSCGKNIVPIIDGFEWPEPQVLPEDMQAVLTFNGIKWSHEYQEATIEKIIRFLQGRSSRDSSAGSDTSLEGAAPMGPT
# [21] = measured here: epithelial PC-3E GFP cell survival
# [22] = measured here: mesenchymal TEM4-18 mCherry cell survival
# [23] = measured here: relative caspase fold change +Dox/-Dox
# [24] = measured here: total cells with miR-34 induction, stronger effect = lower value
# [25] = measured here: total cells without miR-34 induction
# [26] = MELAS cybrid survival, CellTiter-Glo 48 h, stronger effect = higher value
# [27] = Rieske KO mouse fibroblast survival, CellTiter-Glo 72 h
# [28] = counts scaled to control wells, 1 = unselective
smiles,measurement,setting,value
NCCc1c[nH]c2ccccc12,inhibition,[1],21.6%
same,score,[2],1.14
same,rescue above control,[3],-4.06
same,cytochrome c release ratio,[4],0.68
same,inhibition of aggregation,[5],21.6%
same,glutamate uptake change,[6],6.97%
same,inclusion score,[7],2
same,aggregation suppression score,[8],1.32
same,period change,[9],0.085 h (inactive)
same,parasite load remaining,[10],148% (inactive)
same,viability,[10],88.3%
same,inhibition,[11],0% (inactive)
same,inhibition,[12],-12.7% (inactive)
same,red/green cell ratio (normalised),[13],1.06 (inactive)
same,normalised cell number,[13]; [21],0.86
same,normalised cell number,[13]; [22],0.92
same,activity remaining,[14],113% (inactive)
same,fold change,[15]; stronger effect = lower value,1.02 (inactive)
same,fold change,[15]; [23],1.42
same,cell count,[15]; [24],9290
same,cell count,[15]; [25],9110
same,luciferase signal,[16],44 AU (inactive)
same,z-score,[17],0.19 (inactive)
CC[N+]1(C)CCCC(OC(=O)C(O)(c2ccccc2)c2ccccc2)C1 (stereo not given),inhibition,[1],-29.9%
same,score,[2],1.45
same,rescue above control,[3],-4.25
same,cytochrome c release ratio,[4],1.2
same,inhibition of aggregation,[5],91.6%
same,glutamate uptake change,[6],-17.4%
same,inclusion score,[7],2
same,aggregation suppression score,[8],1.25
same,survival,[18],2.83 (inactive)
same,parasite load remaining,[10],98.8% (inactive) and 137% (inactive)
same,viability,[10],99.5% and 99.4%
same,inhibition,[12],-2.23% (inactive)
same,red/green cell ratio (normalised),[13],0.98 (inactive)
same,normalised cell number,[13]; [21],1.12
same,normalised cell number,[13]; [22],1.1
same,activity remaining,[14],116% (inactive)
same,fold change,[15]; stronger effect = lower value,0.964 (inactive)
same,fold change,[15]; [23],1.14
same,cell count,[15]; [24],8700
same,cell count,[15]; [25],9020
same,z-score,[19]; [26],-0.637 (inactive)
same,z-score,[19]; [27],-0.323
same,luciferase signal,[16],84 AU (inactive)
CCOP(=S)(OCC)Oc1nc(Cl)c(Cl)cc1Cl,inhibition,[12],-10.3% (inactive)
same,red/green cell ratio (normalised),[13],0.91 (inactive)
same,normalised cell number,[13]; [21],0.9
same,normalised cell number,[13]; [22],0.82
same,activity remaining,[14],79.3% (inactive)
same,fold change,[15]; stronger effect = lower value,0.887 (inactive)
same,fold change,[15]; [23],1.26
same,cell count,[15]; [24],8030
same,cell count,[15]; [25],9060
same,remaining NAD,[20],10 nM (inactive)
CN[C@@H](C)[C@@H](O)c1ccccc1,inhibition,[1],11.2%
same,score,[2],1.57
same,rescue above control,[3],-0.65
same,cytochrome c release ratio,[4],0.84
same,inhibition of aggregation,[5],80.3%
same,glutamate uptake change,[6],-5.15%
same,inclusion score,[7],2
same,aggregation suppression score,[8],1.15
same,parasite load remaining,[10],106% (inactive) and 61.4% (inactive)
same,viability,[10],73.1% and 87.5%
same,inhibition,[12],2.73% (inactive)
same,red/green cell ratio (normalised),[13],1.05 (inactive)
same,normalised cell number,[13]; [21],1.12
same,normalised cell number,[13]; [22],1.18
same,activity remaining,[14],98.2% (inactive)
same,fold change,[15]; stronger effect = lower value,0.905 (inactive)
same,fold change,[15]; [23],3.17
same,cell count,[15]; [24],11300
same,cell count,[15]; [25],12500
same,luciferase signal,[16],36 AU (inactive)
O=[N+]([O-])c1cc([As](=O)(O)O)ccc1O,inhibition,[1],4.6%
same,score,[2],1.17
same,rescue above control,[3],-4.04
same,cytochrome c release ratio,[4],1.09
same,inhibition of aggregation,[5],3.7%
same,glutamate uptake change,[6],-17%
same,inclusion score,[7],1.5
same,aggregation suppression score,[8],1.08
same,survival,[18],4.83 (inactive)
same,parasite load remaining,[10],90.8% (inactive) and -0.22% (active) and 33.7% (inactive)
same,viability,[10],83.9% and 75.8% and 93.4%
same,inhibition,[12],11.3% (inactive)
same,red/green cell ratio (normalised),[13],1.34 (inactive)
same,normalised cell number,[13]; [21],0.89
same,normalised cell number,[13]; [22],1.19
same,activity remaining,[14],112% (inactive)
same,fold change,[15]; stronger effect = lower value,0.929 (inactive) and 0.938 (inactive)
same,fold change,[15]; [23],0.651 and 3.1
same,cell count,[15]; [24],8580 and 11200
same,cell count,[15]; [25],9240 and 11900
same,remaining NAD,[20],10 nM (inactive)
same,luciferase signal,[16],44 AU (inactive)
CC[C@@H]1C(=O)OC[C@@H]1Cc1cncn1C,inhibition,[1],5.24%
same,score,[2],1.3
same,rescue above control,[3],1.26
same,cytochrome c release ratio,[4],1.64
same,inhibition of aggregation,[5],35.3%
same,glutamate uptake change,[6],4.33%
same,inclusion score,[7],2
same,aggregation suppression score,[8],1.4
same,period change,[9],-0.045 hour (inactive) and -0.055 hour (inactive)
same,survival,[18],5.75 (inactive)
same,inhibition,[11],-2% (inactive) and 1% (inactive)
same,inhibition,[12],-6.49% (inactive)
same,red/green cell ratio (normalised),[13]; [28],1.18 (inactive)
same,normalised cell number,[13]; [21],0.97
same,normalised cell number,[13]; [22],1.14
same,activity remaining,[14],115% (inactive)
same,z-score,[19]; [26],0.213 (inactive)
same,z-score,[19]; [27],-0.117
same,remaining NAD,[20],10 nM (inactive)
same,luciferase signal,[16],44 AU (inactive)
same,z-score,[17],0.47 (inactive) and 0.265 (inactive) and 0.26 (inactive)
C[C@@H](N)[C@@H](O)c1ccccc1,parasite load remaining,[10],28.8% (inactive)
same,viability,[10],110%
same,inhibition,[12],-16.8% (inactive) and 9.51% (inactive)
same,red/green cell ratio (normalised),[13],0.97 (inactive)
same,normalised cell number,[13]; [21],1.13
same,normalised cell number,[13]; [22],1.1
same,activity remaining,[14],122% (inactive)
same,fold change,[15]; stronger effect = lower value,0.851 (inactive)
same,fold change,[15]; [23],1.36
same,cell count,[15]; [24],8010
same,cell count,[15]; [25],9410
same,z-score,[19]; [26],-0.426 (inactive)
same,z-score,[19]; [27],-0.509
COc1ccc2c(c1)[nH]c1c(C)nccc12,survival,[18],4.58 (inactive)
same,viability,[10],76.6% and 67.9% and 85.5%
same,inhibition,[12],-2.64% (inactive)
same,red/green cell ratio (normalised),[13],0.67 (inactive)
same,normalised cell number,[13]; [21],0.9
same,normalised cell number,[13]; [22],0.6
same,activity remaining,[14],104% (inactive)
same,fold change,[15]; stronger effect = lower value,0.845 (inactive) and 0.909 (inactive) and 0.923 (inactive)
same,fold change,[15]; [23],1.49 and 0.507 and 1.16
same,cell count,[15]; [24],4630 and 5110 and 4130
same,cell count,[15]; [25],5480 and 5630 and 4470
same,z-score,[19]; [26],0.384 (inactive)
same,z-score,[19]; [27],1.34
same,luciferase signal,[16],124 AU (inactive)
same,z-score,[17],-0.45 (inactive)
C[C@H]1CCCC(=O)CCC/C=C/c2cc(O)cc(O)c2C(=O)O1,inhibition,[12],15.7% (inactive)
same,red/green cell ratio (normalised),[13]; [28],1.02 (inactive)
same,normalised cell number,[13]; [21],1.02
same,normalised cell number,[13]; [22],1.04
same,activity remaining,[14],103% (inactive)
O=C(O)CCC1NCC2CC1CN1CCCCC21 (stereo not given),inhibition,[12],1.87% (inactive)
same,red/green cell ratio (normalised),[13]; [28],1.12 (inactive)
same,normalised cell number,[13]; [21],0.9
same,normalised cell number,[13]; [22],1.01
same,activity remaining,[14],120% (inactive)
O=C(O)CC[N+](=O)[O-],period change,[9],-0.005 h (inactive)
same,inhibition,[11],-3% (inactive)
same,inhibition,[12],-4.59% (inactive)
same,red/green cell ratio (normalised),[13],1.06 (inactive)
same,normalised cell number,[13]; [21],0.86
same,normalised cell number,[13]; [22],0.91
same,activity remaining,[14],105% (inactive)
same,fold change,[15]; stronger effect = lower value,1.06 (inactive)
same,fold change,[15]; [23],2.1
same,cell count,[15]; [24],10800
same,cell count,[15]; [25],10200
same,luciferase signal,[16],152 AU (inactive)
same,z-score,[17],-0.29 (inactive)
